# Measurements from PubChem BioAssay AID504850 (National Center for Advancing Translational Sciences (NCATS), 2011).
# In all, about 2,300 compounds went through this assay and about 1,200 (52%) were called active. Inconclusive results (about 34%) are left out. The set was probably picked from earlier hits. Some of the results follow. A number with no mark means an inactive call. The call rests on the fitted dose curve; in most records, active means well fitted inhibition curve with a large enough effect; inconclusive means small, poorly fitted or top-dose-only effect, or effect the other way; inactive means no such curve, though single readings can be large or run the other way.
# Assay: Confirmation screen for delayed death inhibitors of the malarial parasite plastid, 48 hour incubation; further: nearly all actives have a fitted effect of over 65% in size
# Details: P. falciparum-infected erythrocytes, luciferase growth; series mostly up to 28.7 µM; activity change, negative = inhibition: at the top concentration
# In short: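 Erythrocytes infected with luciferase-expressing P. falciparum (2% hematocrit, 0.1% parasitemia) incubated with compounds 48 hours at 37 C, 5% CO2, in RPMI/Albumax. Growth inhibition scored as reduced luminescence after detection reagent.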
# On the % scale 0 is the no-effect control and ±100 the full control effect; potency means the concentration at half of the fitted maximal effect.
Compound,Potency,"activity change, negative = inhibition [%]"
COc1ccccc1CNC(=O)c1ccc2c(=O)n3c(nc2c1)CCCCC3,11.2 µM (active),
Cc1ccc(NC2=C/C(=N\S(=O)(=O)c3cccs3)c3ccccc3C2=O)c(C)c1,0.282 µM (active),
Cc1c(Cl)cccc1NC(CC(=O)c1ccccc1)C(=O)O (stereo not drawn),,-3.76
CC(C)C(=O)NCCSc1c[nH]c2ccccc12,,-11.4
CCCCNC(=O)c1onc(CSc2cc(C)ccc2C)c1C(=O)O,,-13.3
COc1cc(/C=C2/CCC/C(=C\c3cc(O)c(OC)c(Cl)c3)C2=O)cc(Cl)c1O,11.2 µM (active),
N#CC(C#N)=C1C=CC=CN1/C(=C\c1ccco1)C(=O)c1ccc(Br)cc1,15.8 µM (active),
COc1cc(C(=O)Nc2ccc(S(=O)(=O)Nc3cc(C)on3)cc2)cc(OC)c1OC,,3.18
COc1ccc(-c2cc(-c3ccccc3)nc(SCC(=O)Nc3nccs3)c2C#N)cc1,2.24 µM (active),
CCc1ccc(/C=C/c2c[nH]c3ccccc23)[n+](CC)c1,0.126 µM (active),
Cc1oc(/C=N/NS(=O)(=O)c2ccccc2)cc1Br,,0.292
Cc1ccc(-c2cc(NC(=O)CCl)n(-c3ccccc3)n2)cc1,10 µM (active),
COCCNC(=O)CCCCCN1C(=O)CCC1=O,,-8.65
COC(=O)CC1C(=O)NCCN1C(=S)Nc1ccc(F)cc1 (stereo not drawn),14.1 µM (active),
CCC(=O)N1CCc2cc(S(=O)(=O)N3CCCCCC3)ccc21,12.6 µM (active),
O=Nc1c(-c2c(O)[nH]c3cc(Br)ccc23)[nH]c2ccccc12,7.08 µM (active),
CC(=O)c1ccc(NC(=O)C2Cc3ccccc3CN2C(=O)c2ccccc2)cc1 (stereo not drawn),14.1 µM (active),
COc1cc(-c2ccc(NC(=O)NC3CC3)c(OC)c2)ccc1NC(=O)NC1CC1,12.6 µM (active),
COc1ccc2[nH]c(=O)c(CN(CCCN(C)C)C(=O)Nc3ccc(F)cc3)cc2c1,14.1 µM (active),
CCOC(=O)C1CCCN(Cc2ccc(OCc3ccccc3)c(OC)c2)C1 (stereo not drawn),14.1 µM (active),

Compound,Potency,"activity change, negative = inhibition [%]"
O=C(NCc1cccnc1)c1nc(-c2ccccc2)n(-c2ccccc2)n1,,-19.4
CCOc1ccccc1CN1CCN(Cc2ccc3cccc(OC)c3n2)CC1CCO (stereo not drawn),14.1 µM (active),
CCOC(=O)c1c(NC(=S)N2CCCCC2)sc2c1CCN(C(=O)OCC)C2,5.62 µM (active),
CCCc1ccc(C(=O)NC(=O)c2ccccc2O)cc1,0.501 µM (active),
COc1ccc2c(c1)c(C(=O)N/N=C/c1ccc(OC)c(OC)c1)c(C)n2C,10 µM (active),
Cc1c(-c2ccccc2)nc2ccccc2c1C(=O)Nc1ccncc1,0.501 µM (active),
O=C(NNC(=O)c1ccc(Br)s1)c1ccc(F)c(S(=O)(=O)N2CCOCC2)c1,,-20.8
Brc1ccc(/C=N/Nc2ncnc3c2cnn3Cc2ccccc2)cc1,3.98 µM (active),
COc1ccc(Cl)cc1NC(=O)C1Cc2cc(S(=O)(=O)N3CCCC3)ccc2N1C(C)=O (stereo not drawn),11.2 µM (active),
Cc1sc(N/N=C/c2cccnc2)nc1-c1ccccc1,12.6 µM (active),
COc1cc(-c2ccc(Nc3ccccc3C(=O)O)c(OC)c2)ccc1Nc1ccccc1C(=O)O,12.6 µM (active),
Cc1ccc(-n2nnnc2SCC(=O)Nc2ccccc2-c2ccccc2)cc1C,,-14.7
COC(=O)CSc1nc2c(c(-c3ccco3)c1C#N)CCCC2,12.6 µM (active),
Cc1ccc(C(=O)NCCc2nnc3ccc(SCC(=O)NCc4ccc(F)cc4)nn23)cc1,10 µM (active),
O=C(NCc1ccccn1)c1cc(-c2ccc(-c3ccccc3)cc2)nc2ccccc12,15.8 µM (active),
C=CCN(c1ccccc1)S(=O)(=O)c1cccc(C(=O)N2CC(C)CC(C)C2)c1 (stereo not drawn),14.1 µM (active),
COc1ccc2c(c1)c(CC(=O)Nc1nnc(C3CC3)s1)c(C)n2C(=O)c1ccc(Cl)cc1,14.1 µM (active),
C=C(C)n1c(=O)n(Cc2ccccc2C)c2ccccc21,12.6 µM (active),
CCC(C)[C@H](NC(=O)NCCCOC(C)C)C(=O)OC (stereo partly drawn),,0.984
COc1ccc(/C=C2\CC/C(=C\c3ccc(OC)c(OC)c3)C2=O)cc1OC,15.8 µM (active),

Compound,Potency,"activity change, negative = inhibition [%]"
O=C(COc1ccccc1)NNc1c2ccccc2nc2ccccc12,11.2 µM (active),
Cc1cc2[nH]c(=O)c(=O)[nH]c2cc1S(=O)(=O)NC1CCCCC1C (stereo not drawn),,-18
Cc1ccccc1OCC(=O)NCCC1=CCCCC1,,-31.7
Cc1ccc(-c2nn(-c3ccccc3)cc2CC(=S)N2CCOCC2)cc1,14.1 µM (active),
COc1ccccc1N(Cc1ccccc1)S(=O)(=O)c1cccc(C(=O)Nc2cc(C)ccn2)c1,11.2 µM (active),
COc1ccc(C)cc1NC(=O)C1CCN(S(=O)(=O)c2ccc3c(c2)NC(=O)CO3)CC1,12.6 µM (active),
CC1CCN(C(=O)Cn2c(=O)oc3cc(S(=O)(=O)N4CCCCC4)ccc32)CC1,15.8 µM (active),
Cc1ccc(NC(=O)c2ccc3c(SCC(=O)O)c4c(nc3c2)CCCC4)c(Br)c1,11.2 µM (active),
NC(=O)C1CCN(CC(=O)Nc2cccc(C(=O)Nc3cccc(C(F)(F)F)c3)c2)CC1,2 µM (active),
CCc1cc(SC#N)ccc1N,10 µM (active),
O=C(Nc1ccccc1)c1cccc(S(=O)(=O)NCc2ccco2)c1,,-16.7
CN1c2ccccc2C(C)(C)C12CC(c1ccc(S(=O)(=O)N3CCCCC3)cc1)=NO2 (stereo not drawn),5.62 µM (active),
O=C(NCc1ccccc1)C1=C[C@@H](c2coc3ccccc3c2=O)C[C@@H](OCc2ccc(CO)cc2)O1,10 µM (active),
Cc1cc(C)cc(C(=O)NC(CC(N)=O)c2ccc(NCC3CC3)c([N+](=O)[O-])c2)c1 (stereo not drawn),,-17.3
Oc1ccc(-c2n[nH]c(=S)n2-c2ccc3c(c2)OCCO3)c(O)c1,0.708 µM (active),
O=C(Nc1ccccc1)C1=C[C@@H](C2CCCCC2)C[C@@H](OCc2ccc(CO)cc2)O1,11.2 µM (active),
COc1ccc2[nH]c3c(c2c1)CCN1C(=O)N([C@@H](C)C(=O)NCCc2ccc(F)cc2)C(=O)[C@]31C,12.6 µM (active),
Cc1nc([N+](=O)[O-])c(Br)n1CC(=O)c1ccc(F)cc1,12.6 µM (active),
